Measurements reported in PubChem BioAssay.
For part of these data: Entries with a potency or affinity are not part of this list. Activity calls are given as the source filed them.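 How the source made its calls, unless noted: active means fluorescence ratio normalized to control raised more than 50% in primary screen plus both repeat runs; inactive means the rest.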

Experiments:
[1] = tested on: TRPC4 beta (transient receptor potential cation channel C4), mouse; experiment: activators of mouse TRPC4 channel, confirmation, cell-based, Fluo4 calcium, HEK293 TRPC4beta/mu-opioid, duplicates, 10 µM (AID 2426); settings: Fluo4 calcium fluorescence, at 10 µM; stronger effect = higher value
[2] = tested on: transient receptor potential cation channel C4 beta (TRPC4), mouse; experiment: activators of mouse TRPC4 channel, confirmation, cell-based, second round, Fluo4, HEK293 TRPC4beta/mu-opioid, 1 µM (AID 2461;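 active means primary screen active and over 50% activation in each of two duplicate runs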); settings: Fluo4 calcium fluorescence, at 1 µM; stronger effect = higher value
[3] = tested on: TRPC4 (transient receptor potential cation channel C4 beta), mouse; experiment: positive allosteric modulators of mouse TRPC4, confirmation, cell-based, second round, Fluo-4, HEK293 TRPC4beta/mu-opioid, 1 µM (AID 2554;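 active means primary screen hit whose fluorescence ratio, in both repeats, exceeds the weak agonist control mean by 3 SD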); settings: DAMGO EC20, Fluo-4 calcium flux, at 1 µM; stronger effect = higher value
[4] = tested on: TRPC4 beta (transient receptor potential cation channel C4), mouse; experiment: positive allosteric modulators of mouse TRPC4, confirmation, cell-based, Fluo-4, HEK293 TRPC4beta/mu-opioid (AID 2555;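 active means primary screen hit whose calcium fluorescence ratio, in both repeats, exceeds the weak agonist control mean by 3 SD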); settings: DAMGO EC20, Fluo-4 calcium flux, at 10 µM; stronger effect = higher value
[5] = target: Short transient receptor potential channel 4 (Mus musculus) (UniProt Q9QUQ5); experiment: inhibitors of mouse TRPC4 channel, confirmation, cell-based, Fluo4, HEK293 TRPC4beta/mu-opioid (AID 2636;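 active means calcium signal cut by more than 3 SD below the full-agonist control yet still positive, in both repeats and the earlier primary screen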); settings: DAMGO, Fluo4 calcium flux, at 10 µM; stronger effect = higher value
[6] = target: Short transient receptor potential channel 4 (Mus musculus) (UniProt Q9QUQ5); experiment: inhibitors of mouse TRPC4 channel, confirmation, cell-based, second round, Fluo4, HEK293 TRPC4beta/mu-opioid, 1 µM (AID 2637;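 active means calcium signal ratio cut to more than 3 SD under the fully stimulated control mean yet still positive, in both repeats and the primary screen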;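 on inhibition: percent of integrated ratio relative to wells lacking test compound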); settings: Fluo4 calcium flux, DAMGO, at 1 µM; stronger effect = higher value
[7] = target: Short transient receptor potential channel 4 (Mus musculus) (UniProt Q9QUQ5); experiment: mouse TRPC4 channel activators, dose response, cell-based, HEK293 TRPC4/mu-opioid, Fluo-4 calcium (AID 434937;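 active means primary screen activator hit with a dose response curve and TRPC4 channel activation at any tested dose; inactive means no activation, no dose response, or not a primary hit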)
[8] = target: Short transient receptor potential channel 4 (Mus musculus) (UniProt Q9QUQ5); experiment: TRPC4 positive allosteric modulators, dose response, cell-based, HEK293 TRPC4/mu-opioid, Fluo-4 calcium, EC20 DAMGO (AID 434941;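 active means earlier screen potentiator hit that boosts the TRPC4 ion channel at some dose, with a dose response; inactive means no potentiation, no dose response, or not a prior hit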;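 further: calcium entry triggered by an EC20 dose of DAMGO at the co-expressed mu-opioid receptor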)
[9] = target: Short transient receptor potential channel 4 (Mus musculus) (UniProt Q9QUQ5); experiment: mouse TRPC4 channel inhibitors, dose response, cell-based, HEK293 TRPC4/mu-opioid, Fluo-4 calcium (AID 434942;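 active means primary screen inhibitor hit that blocks the TRPC4 channel at some tested dose, yielding a dose curve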)
[10] = target: Short transient receptor potential channel 6 (Mus musculus) (UniProt Q61143); experiment: inhibition of mouse TRPC6 channel, confirmation, selectivity assay for TRPC4 inhibitor project, cell-based, HEK293, membrane potential dye, duplicate (AID 434948;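 active means active in primary screen and both duplicates, each dropping signal beyond three positive-control SD with fluorescence still positive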); settings: HEK293 TRPC6, membrane potential dye fluorescence, at 10 µM, stimulated with maximal-effect acetylcholine; stronger effect = higher value
[11] = target: Short transient receptor potential channel 6 (Mus musculus) (UniProt Q61143); experiment: activation of mouse TRPC6 channel, confirmation, selectivity assay for TRPC4 activator project, cell-based, HEK293, membrane potential dye, duplicate (AID 434950;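 active means membrane potential signal rise above negative control mean plus 3 SD in both duplicates, also active in the earlier TRPC4 screen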); settings: HEK293 TRPC6, membrane potential fluorescence, at 10 µM; stronger effect = higher value
[12] = target: Short transient receptor potential channel 6 (Mus musculus) (UniProt Q61143); experiment: TRPC6 potentiation by TRPC4 potentiator hits, confirmation, selectivity assay for TRPC4 potentiator project, HEK293 cells, membrane potential dye, duplicate (AID 434952;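 active means compound raising the membrane signal above positive-control mean plus 3 SD in both repeats, and a primary screen hit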); settings: HEK293 TRPC6, membrane potential dye fluorescence, at 10 µM, maximal acetylcholine added after compound; stronger effect = higher value
[13] = target: Short transient receptor potential channel 4 (Mus musculus) (UniProt Q9QUQ5); experiment: calcium flux activators in TRPC4/5HT1a cells, counter-screen for TRPC4 activator project, cell-based, second counter screen, HEK293 TRPC4/5HT1a, Fluo-4 (AID 434977;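 active means calcium signal rise above buffer-control mean plus 5 SD in both duplicates, and also a hit in the primary screen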;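 on activation: plate controls were assay buffer for no effect and maximal serotonin response for full effect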); settings: Fluo-4 calcium flux, at 10 µM; stronger effect = higher value
[14] = calcium flux inhibitors in TRPC4/5HT1a cells, confirmation, counter-screen for TRPC4 inhibitor project, cell-based, second counter screen, HEK293 TRPC4/5HT1a, Fluo-4 (AID 434978;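 active means primary screen active whose calcium signal fell more than 3 SD beyond the full-serotonin control mean in both duplicate plates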;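 on outcome: serotonin given first at submaximal then at maximal dose after compound preincubation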); settings: Fluo-4 calcium flux, at 10 µM, serotonin added to trigger calcium flux; stronger effect = higher value
[15] = tested on: TRPC4 (mouse), co-expressed with 5HT1a in HEK293; experiment: calcium flux potentiators in TRPC4/5HT1a cells, confirmation, counter-screen for TRPC4 potentiator project, cell-based, second counter screen, HEK293 TRPC4/5HT1a, Fluo-4 (AID 434979;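 active means signal rise over 3 SD above mean of control wells given weak agonist, in both repeats and first screen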); settings: Fluo-4 calcium flux, at 10 µM, serotonin added at its EC20 dose; stronger effect = higher value
[16] = calcium flux activation in mu-opioid HEK293 cells, confirmation, counter-screen for TRPC4 activator project, cell-based, HEK293 mu-opioid receptor line (AID 449723;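 active means hit in primary screen, with calcium signal over 5 SD above buffer well mean in both duplicates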;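 further: counter screen cells carry the mu-opioid receptor alone and lack TRPC4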); settings: Fluo-4 calcium fluorescence, at 10 µM; stronger effect = higher value
[17] = calcium flux enhancement in mu-opioid HEK293 cells, confirmation, counter-screen for TRPC4 allosteric potentiator project, cell-based, HEK293 mu-opioid receptor line (AID 449724;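 active means calcium signal rise more than 3 SD above the low-dose agonist control mean, in both duplicate plates and the primary screen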); settings: Fluo-4 calcium flux, at 10 µM, compound added before EC20 DAMGO stimulus; stronger effect = higher value

Short transient receptor potential channel 6 (Mus musculus), sequence (Q61143 whole entry, looked up): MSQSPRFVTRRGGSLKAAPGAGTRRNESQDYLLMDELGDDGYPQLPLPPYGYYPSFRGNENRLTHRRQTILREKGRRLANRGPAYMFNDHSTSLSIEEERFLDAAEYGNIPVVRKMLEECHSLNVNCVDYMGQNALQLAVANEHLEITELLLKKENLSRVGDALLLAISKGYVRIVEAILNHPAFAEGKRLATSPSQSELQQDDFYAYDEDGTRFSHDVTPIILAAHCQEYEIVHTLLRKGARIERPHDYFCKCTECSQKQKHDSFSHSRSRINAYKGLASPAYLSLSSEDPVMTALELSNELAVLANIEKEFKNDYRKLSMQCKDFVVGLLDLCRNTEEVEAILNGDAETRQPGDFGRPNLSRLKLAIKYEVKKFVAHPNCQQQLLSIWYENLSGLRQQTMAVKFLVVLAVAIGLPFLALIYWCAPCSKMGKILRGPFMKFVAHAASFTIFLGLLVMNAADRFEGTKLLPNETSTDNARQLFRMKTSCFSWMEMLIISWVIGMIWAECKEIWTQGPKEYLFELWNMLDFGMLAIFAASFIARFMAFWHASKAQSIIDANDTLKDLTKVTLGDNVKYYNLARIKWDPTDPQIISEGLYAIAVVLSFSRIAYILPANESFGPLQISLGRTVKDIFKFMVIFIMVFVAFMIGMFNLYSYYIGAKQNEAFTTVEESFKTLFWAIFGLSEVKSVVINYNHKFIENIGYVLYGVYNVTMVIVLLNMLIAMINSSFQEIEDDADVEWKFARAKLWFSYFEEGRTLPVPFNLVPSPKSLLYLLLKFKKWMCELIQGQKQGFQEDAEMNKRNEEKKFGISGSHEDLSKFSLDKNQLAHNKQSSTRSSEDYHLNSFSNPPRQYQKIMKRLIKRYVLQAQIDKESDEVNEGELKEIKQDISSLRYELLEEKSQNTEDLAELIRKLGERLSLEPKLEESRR
Short transient receptor potential channel 4 (Mus musculus), sequence (Q9QUQ5 whole entry, looked up): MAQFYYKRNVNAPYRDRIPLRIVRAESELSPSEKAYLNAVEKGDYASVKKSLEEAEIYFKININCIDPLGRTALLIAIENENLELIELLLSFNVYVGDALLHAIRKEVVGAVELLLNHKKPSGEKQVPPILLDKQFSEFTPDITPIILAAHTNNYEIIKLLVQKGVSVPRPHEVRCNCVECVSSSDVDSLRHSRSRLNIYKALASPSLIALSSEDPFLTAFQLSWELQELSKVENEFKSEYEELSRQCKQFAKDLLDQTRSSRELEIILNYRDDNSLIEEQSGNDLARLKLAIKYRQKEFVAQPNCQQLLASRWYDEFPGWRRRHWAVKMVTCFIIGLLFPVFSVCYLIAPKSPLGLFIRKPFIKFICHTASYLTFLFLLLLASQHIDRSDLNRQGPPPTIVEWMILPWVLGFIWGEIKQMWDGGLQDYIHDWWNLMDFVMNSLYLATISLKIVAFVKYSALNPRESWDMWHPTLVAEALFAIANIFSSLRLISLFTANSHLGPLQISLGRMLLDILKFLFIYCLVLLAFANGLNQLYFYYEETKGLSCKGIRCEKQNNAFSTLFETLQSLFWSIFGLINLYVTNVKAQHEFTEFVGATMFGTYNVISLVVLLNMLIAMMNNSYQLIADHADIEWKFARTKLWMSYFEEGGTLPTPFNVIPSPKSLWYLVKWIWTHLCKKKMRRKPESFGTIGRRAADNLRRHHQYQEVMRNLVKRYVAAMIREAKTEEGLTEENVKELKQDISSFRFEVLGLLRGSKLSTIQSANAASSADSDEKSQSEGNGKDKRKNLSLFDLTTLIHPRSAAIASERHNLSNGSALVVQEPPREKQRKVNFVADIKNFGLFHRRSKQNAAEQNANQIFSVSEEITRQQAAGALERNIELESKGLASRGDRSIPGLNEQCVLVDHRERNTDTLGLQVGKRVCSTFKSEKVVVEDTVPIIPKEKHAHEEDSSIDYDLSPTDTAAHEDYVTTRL

CC(C)c1ccc2c(c1)C1Cc3ccccc3C1N2 (stereo not given)
inactive: outcome [1] | outcome [2] | outcome [3] | outcome [4] | outcome [5] | outcome [6] | outcome [7] | outcome [8] | outcome [9] | outcome [10] | outcome [11] | outcome [12] | outcome [13] | outcome [14] | outcome [15] | outcome [16] | outcome [17]

CCOC(=O)c1sc2c(c1C)c(=O)n(CCO)c(=O)n2Cc1ccccc1
inactive: outcome [1] | outcome [2] | outcome [3] | outcome [4] | outcome [5] | outcome [6] | outcome [7] | outcome [8] | outcome [9] | outcome [10] | outcome [11] | outcome [12] | outcome [13] | outcome [14] | outcome [15] | outcome [16] | outcome [17]

CCOc1ccc(-n2c(C)cc(/C=C3/C(=N)N4C(=NC3=O)SN=C4S(C)(=O)=O)c2C)cc1
inactive: outcome [1] | outcome [2] | outcome [3] | outcome [4] | outcome [5] | outcome [6] | outcome [7] | outcome [8] | outcome [9] | outcome [10] | outcome [11] | outcome [12] | outcome [13] | outcome [14] | outcome [15] | outcome [16] | outcome [17]

Cc1c(N2C(=O)/C(=C/c3ccccc3)SC2=S)c(=O)n(-c2ccccc2)n1C
inactive: outcome [1] | outcome [2] | outcome [3] | outcome [4] | outcome [5] | outcome [6] | outcome [7] | outcome [8] | outcome [9] | outcome [10] | outcome [11] | outcome [12] | outcome [13] | outcome [14] | outcome [15] | outcome [16] | outcome [17]

O=C(Nc1nc2c(s1)CN(Cc1ccccc1)CC2)c1c(F)cccc1F
active: potentiation [4] 10% | potentiation [15] 14%
inactive: outcome [1] | outcome [2] | outcome [3] | outcome [5] | outcome [6] | outcome [7] | outcome [8] | outcome [9] | outcome [10] | outcome [11] | outcome [12] | outcome [13] | outcome [14] | outcome [16] | outcome [17]

Cc1ccc(S(=O)(=O)N2CCC(C(=O)OCC(=O)N(C)CC(=O)Nc3ccc(F)cc3)CC2)cc1C
inactive: outcome [1] | outcome [2] | outcome [3] | outcome [4] | outcome [5] | outcome [6] | outcome [7] | outcome [8] | outcome [9] | outcome [10] | outcome [11] | outcome [12] | outcome [13] | outcome [14] | outcome [15] | outcome [16] | outcome [17]

Cc1cc(/C=N/NC(=O)c2cccc([N+](=O)[O-])c2)c(C)n1-c1ccc(Cl)cc1Cl
inactive: outcome [1] | outcome [2] | outcome [3] | outcome [4] | outcome [7] | outcome [8] | outcome [9] | outcome [10] | outcome [11] | outcome [12] | outcome [13] | outcome [15] | outcome [16] | outcome [17]
active: inhibition [5] 88% | inhibition [6] 58% | inhibition [14] 35.8%

Oc1ccc(-c2[nH]ncc2-c2ccc(Br)cc2)c(O)c1
inactive: outcome [1] | outcome [2] | outcome [3] | outcome [4] | outcome [5] | outcome [6] | outcome [7] | outcome [8] | outcome [9] | outcome [10] | outcome [11] | outcome [12] | outcome [13] | outcome [14] | outcome [15] | outcome [16] | outcome [17]

Cn1c(=O)n(CCCO)c(=O)c2c1nc1n2CCCN1Cc1ccccc1
inactive: outcome [1] | outcome [2] | outcome [3] | outcome [4] | outcome [7] | outcome [8] | outcome [9] | outcome [10] | outcome [11] | outcome [12] | outcome [13] | outcome [15] | outcome [16] | outcome [17]
active: inhibition [5] 86% | inhibition [6] 46% | inhibition [14] 28.4%

CSc1ccc(S(=O)(=O)NCC(=O)OCC(=O)N(C)Cc2ccccc2)cc1[N+](=O)[O-]
inactive: outcome [1] | outcome [2] | outcome [3] | outcome [4] | outcome [5] | outcome [6] | outcome [7] | outcome [8] | outcome [9] | outcome [10] | outcome [11] | outcome [12] | outcome [13] | outcome [14] | outcome [15] | outcome [16] | outcome [17]

Fc1ccc(Nc2ncnc3sc4c(c23)CCC4)cc1
inactive: outcome [1] | outcome [2] | outcome [4] | outcome [5] | outcome [6] | outcome [7] | outcome [8] | outcome [9] | outcome [10] | outcome [11] | outcome [12] | outcome [13] | outcome [14] | outcome [16] | outcome [17]
active: potentiation [3] 22% | potentiation [15] 50%

O=c1c2ccccc2nc(COc2ccccc2)n1/N=C/c1cc([N+](=O)[O-])ccc1O
active: potentiation [3] 11% | potentiation [4] 23% | potentiation [15] 10.5%
inactive: outcome [1] | outcome [2] | outcome [5] | outcome [6] | outcome [7] | outcome [8] | outcome [9] | outcome [10] | outcome [11] | outcome [12] | outcome [13] | outcome [14] | outcome [16] | outcome [17]

Cc1ccc(-n2c(C)cc(C)c(C#N)c2=O)cc1Cl
inactive: outcome [1] | outcome [2] | outcome [3] | outcome [4] | outcome [5] | outcome [6] | outcome [7] | outcome [8] | outcome [9] | outcome [10] | outcome [11] | outcome [12] | outcome [14] | outcome [15] | outcome [16] | outcome [17]
active: activation [13] 11.4%

C(=N\N(Cc1ccccc1)c1ccccc1)/c1cccnc1
active: inhibition [5] 63% | inhibition [14] 40.3%
inactive: outcome [1] | outcome [2] | outcome [3] | outcome [4] | outcome [6] | outcome [7] | outcome [8] | outcome [9] | outcome [10] | outcome [11] | outcome [12] | outcome [13] | outcome [15] | outcome [16] | outcome [17]

O=S(=O)(Nc1ccc(S(=O)(=O)Nc2cccc3ccccc23)cc1)c1ccccc1
inactive: outcome [1] | outcome [2] | outcome [3] | outcome [4] | outcome [5] | outcome [6] | outcome [7] | outcome [8] | outcome [9] | outcome [10] | outcome [11] | outcome [12] | outcome [13] | outcome [14] | outcome [15] | outcome [16] | outcome [17]
